Data taken from PubChem BioAssay (EPA / NIEHS).
Records with an inconclusive call do not appear. Active and inactive are the calls of the source. How the source made its calls, unless noted: active means hit-call score of the fitted dose curve at least 0.9, where 1 is the maximum; inconclusive means response in the unintended direction; inactive means score below 0.9.

Assays:
[1] = target: Peroxisome proliferator-activated receptor gamma (Homo sapiens) (UniProt P37231); assay: NVS_NR_hPPARg: NovaScreen (NVS) Nuclear Receptor Binding Assay for human Peroxisome Proliferator-activated Receptor gamma (PPARg) (AID 2283370)
How it was run: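 Cell-free fluorescence polarization binding to human PPARg protein, read 2 h after dosing. Primary screen in duplicate at 25 uM, actives followed in concentration series; loss of signal relative to DMSO scored.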

[2] = target: human AKT serine/threonine Kinase 1 (AKT1), AKT1 (gene 207) (UniProt P31749); assay: NVS_ENZ_hAKT1: NovaScreen (NVS) Enzymatic Assay for human AKT serine/threonine Kinase 1 (AKT1) (AID 2283138)
How it was run: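 A biochemical assay with recombinant enzyme and specific substrate, read by fluorescence intensity with mobility-shift separation 1 hour after dosing. Actives from 25 uM duplicate screening were titrated up to 50 uM against DMSO baseline.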

CDK2 (gene 1017) = CDK2 (gene 1017) (UniProt P24941); assay: NVS_ENZ_hCDK2: NovaScreen (NVS) Enzymatic Assay for human Cyclin-Cependent Kinase 2 (CDK2) (AID 2283144)
How it was run: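 Compounds screened in duplicate at 25 uM, then in singleton concentration-response to a maximum of 50 uM, against recombinant CDK2; kinase activity read 1 hr after dosing by fluorescence with mobility-shift separation of substrate and product.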

[3] = target: human Casein Kinase 1-delta (CK1D), CSNK1D (gene 1453) (UniProt P48730); assay: NVS_ENZ_hCK1D: NovaScreen (NVS) Enzymatic Assay for human Casein Kinase 1-delta (CK1D) (AID 2283148)
How it was run: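 Recombinant human CK1-delta, cell-free; fluorescent substrate with electrophoretic mobility-shift separation of product, read 1 h after dosing. Single 25 uM duplicate screen, then concentration-response up to 50 uM; loss of signal vs DMSO.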

[4] = target: human Colony Stimulating Factor 1 Receptor (CSF1R), CSF1R (gene 1436) (UniProt P07333); assay: NVS_ENZ_hCSF1R: NovaScreen (NVS) Enzymatic Assay for human Colony Stimulating Factor 1 Receptor (CSF1R) (AID 2283150)
How it was run: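 Compounds screened in duplicate at 25 uM, then concentration-response (top 50 uM) for those passing threshold such as 30% inhibition; recombinant CSF1R activity measured 1 h post-dosing via fluorescent substrate/product mobility-shift separation, loss of signal versus DMSO.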

[5] = target: human FYN Proto-Oncogene, Src family Tyrosine Kinase (Fyn), FYN (gene 2534) (UniProt P06241); assay: NVS_ENZ_hFyn: NovaScreen (NVS) Enzymatic Assay for human FYN Proto-Oncogene, Src family Tyrosine Kinase (Fyn) (AID 2283161)
How it was run: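 Cell-free kinase activity read by fluorescence after mobility-shift separation of substrate and product, 1 h post-dose. Initial single concentration 25 uM in duplicate, then concentration-response follow-up; DMSO baseline.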

[6] = target: Tyrosine-protein phosphatase non-receptor type 11 (Homo sapiens) (UniProt Q06124); assay: NVS_ENZ_hPTPN11: NovaScreen (NVS) Enzymatic Assay for human Protein Tyrosine Phosphatase Non-receptor Type 11 (PTPN11) (AID 2283202)
How it was run: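 Compounds first tested in duplicate at 25 uM; those reaching ~30% inhibition rerun in singleton concentration-response, top 50 uM. Phosphatase activity measured after 0.5 h by fluorescence with mobility-shift separation, relative to DMSO.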

[7] = target: Tyrosine-protein phosphatase non-receptor type 13 (Homo sapiens) (UniProt Q12923); assay: NVS_ENZ_hPTPN13: NovaScreen (NVS) Enzymatic Assay for human Protein Tyrosine Phosphatase Non-receptor Type 13 (PTPN13) (AID 2283205)
How it was run: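 Screened first at a single 25 uM in duplicate; compounds passing the threshold (e.g. 30% inhibition) were rerun in concentration series, top 50 uM. Recombinant enzyme, fluorescent substrate, mobility-shift separation, 0.5 h read. Data fitted as inhibition relative to DMSO.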

[8] = target: human Protein Tyrosine Phosphatase Non-receptor Type 2 (PTPN2), PTPN2 (gene 5771) (UniProt P17706); assay: NVS_ENZ_hPTPN2: NovaScreen (NVS) Enzymatic Assay for human Protein Tyrosine Phosphatase Non-receptor Type 2 (PTPN2) (AID 2283207)
How it was run: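 Activity measured as fluorescence after mobility-shift separation of substrate and product, 1 h after compound. Duplicate single-point 25 uM primary testing, concentration series for actives; inhibition scored as signal loss relative to DMSO baseline.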

[9] = target: human Protein Tyrosine Phosphatase Receptor Type M (PTPRM), PTPRM (gene 5797) (UniProt P28827); assay: NVS_ENZ_hPTPRM: NovaScreen (NVS) Enzymatic Assay for human Protein Tyrosine Phosphatase Receptor Type M (PTPRM) (AID 2283215)
How it was run: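 Read-out is fluorescence after electrophoretic separation of substrate and product, taken 1.33 h post-dosing with recombinant enzyme. Compounds screened at 25 uM in duplicate, then concentration series for actives; activity as signal loss relative to DMSO.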

[10] = target: human Vascular Endothelial Growth Factor Receptor 3 (VEGFR3), FLT4 (gene 2324) (UniProt P35916); assay: NVS_ENZ_hVEGFR3: NovaScreen (NVS) Enzymatic Assay for human Vascular Endothelial Growth Factor Receptor 3 (VEGFR3) (AID 2283229)
How it was run: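 Chemicals first run in duplicate at 25 uM, with actives re-tested in concentration series to a top of 50 uM. Recombinant VEGFR3 activity measured after 1 h via fluorescence with mobility-shift product separation; inhibition fitted relative to DMSO.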

[11] = target: human Vascular Endothelial Growth Factor Receptor 2 (VEGFR2), KDR (gene 3791) (UniProt P35968); assay: NVS_ENZ_hVEGFR2: NovaScreen (NVS) Enzymatic Assay for human Vascular Endothelial Growth Factor Receptor 2 (VEGFR2) (AID 2283230)
How it was run: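 Cell-free recombinant VEGFR2 kinase, fluorescent substrate with electrophoretic mobility-shift separation; read 1 h after dosing. Screened at 25 uM in duplicate, hits to concentration-response up to 50 uM; loss-of-signal versus DMSO.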

[12] = target: sheep Cyclooxygenase-2 (Cox2), PTGS2 (gene 443460) (UniProt P79208); assay: NVS_ENZ_oCOX2: NovaScreen (NVS) Enzymatic Assay for sheep Cyclooxygenase-2 (Cox2) (AID 2283231)
How it was run: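 Enzyme extracted from ovine placenta tested cell-free; activity read colorimetrically by absorbance 0.66 hour after dosing. Primary screen in duplicate at 25 uM; hits rerun as concentration series to 50 uM, loss of signal versus DMSO baseline.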

[13] = target: rat Constitutive Nitric Oxide Synthase (CNOS), Nos1 (gene 24598) (UniProt P29476); assay: NVS_ENZ_rCNOS: NovaScreen (NVS) Enzymatic Assay for rat Constitutive Nitric Oxide Synthase (CNOS) (AID 2283236)
How it was run: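 Single 25 uM duplicate screen, then concentration series to 50 uM for chemicals meeting threshold. Rat brain membrane-derived CNOS activity detected radiometrically by filtration and scintillation counting, 1 h after compound addition; DMSO as baseline.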

[14] = read-out: Tumor necrosis factor receptor superfamily member 6 (Homo sapiens) (UniProt P25445); assay: LTEA_HepaRG_FAS: Life Technologies and Expression Analysis (LTEA) Assay for Fas cell surface death receptor (FAS) using HepaRG (AID 2283447; active means hit-call score of the fitted dose curve at least 0.9, where 1 is the maximum; inactive means score below 0.9); settings: mRNA level, 48 h; actives raise or lower the signal
How it was run: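 FAS transcript level was measured by TaqMan qRT-PCR against three housekeeping genes after 48 h chemical exposure. Cells were HepaRG, 0.5% DMSO vehicle, with a top concentration of 100 uM and half-log dilutions over eight points, in duplicate.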

[15] = read-out: Fatty acid synthase (Homo sapiens) (UniProt P49327); assay: LTEA_HepaRG_FASN: Life Technologies and Expression Analysis (LTEA) Assay for Fatty Acid Synthase (FASN) using HepaRG (AID 2283448; active means hit-call score of the fitted dose curve at least 0.9, where 1 is the maximum; inactive means score below 0.9); settings: mRNA level, 48 h; actives raise or lower the signal
How it was run: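 In human HepaRG cultures, 48 h chemical exposure (up to 100 uM, 0.5% DMSO) preceded TaqMan qRT-PCR of FASN.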

[16] = read-out: Cyclin Dependent Kinase Inhibitor 1A (CDKN1A), CDKN1A (gene 1026); assay: LTEA_HepaRG_CDKN1A: Life Technologies and Expression Analysis (LTEA) Assay for Cyclin Dependent Kinase Inhibitor 1A (CDKN1A) using HepaRG (AID 2283450; active means hit-call score of the fitted dose curve at least 0.9, where 1 is the maximum; inactive means score below 0.9); settings: mRNA level, 48 h; actives raise or lower the signal
How it was run: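 Differentiated HepaRG cells in serum-free induction medium, exposed 48 h in duplicate to eight half-log concentrations up to 100 uM in 0.5% DMSO. mRNA measured by TaqMan qRT-PCR, normalized to ACTB, GAPDH, POLR2A; bidirectional fit versus DMSO.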

[17] = read-out: Cyclin D1 (CCND1), CCND1 (gene 595); assay: LTEA_HepaRG_CCND1: Life Technologies and Expression Analysis (LTEA) Assay for Cyclin D1 (CCND1) using HepaRG (AID 2283451; active means hit-call score of the fitted dose curve at least 0.9, where 1 is the maximum; inactive means score below 0.9); settings: mRNA level, 48 h; actives raise or lower the signal
How it was run: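 Differentiated HepaRG cells exposed 48 h in serum-free induction medium to eight half-log concentrations from 100 uM top, 0.5% DMSO, duplicates. CCND1 mRNA measured by Fluidigm TaqMan qRT-PCR, normalised to ACTB, GAPDH, POLR2A; bidirectional fit.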

[18] = read-out: catalase (CAT), CAT (gene 847); assay: LTEA_HepaRG_CAT: Life Technologies and Expression Analysis (LTEA) Assay for catalase (CAT) using HepaRG (AID 2283452; active means hit-call score of the fitted dose curve at least 0.9, where 1 is the maximum; inactive means score below 0.9); settings: mRNA level, 48 h; actives raise or lower the signal
How it was run: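 Expression of CAT was quantified by TaqMan qRT-PCR with ACTB/GAPDH/POLR2A normalization after 48 h chemical exposure of HepaRG. Eight-point half-log series, top 100 uM, in 0.5% DMSO; gain or loss fitted against vehicle.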

[19] = read-out: flavin-containing dimethylaniline monooxygenases 3 (FMO3), FMO3 (gene 2328); assay: LTEA_HepaRG_FMO3: Life Technologies and Expression Analysis (LTEA) Assay for flavin-containing dimethylaniline monooxygenases 3 (FMO3) using HepaRG (AID 2283453; active means hit-call score of the fitted dose curve at least 0.9, where 1 is the maximum; inactive means score below 0.9); settings: mRNA level, 48 h; actives raise or lower the signal
How it was run: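 Eight-point concentration-response in serum-free HepaRG cultures (top 100 uM, 0.5% DMSO, 48 h). Read-out: FMO3 mRNA level normalized to three endogenous control genes, fitted bidirectionally versus vehicle.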

Measured: outcome

human Protein Tyrosine Phosphatase Receptor Type M (PTPRM), PTPRM (gene 5797), sequence (P28827 whole entry, looked up): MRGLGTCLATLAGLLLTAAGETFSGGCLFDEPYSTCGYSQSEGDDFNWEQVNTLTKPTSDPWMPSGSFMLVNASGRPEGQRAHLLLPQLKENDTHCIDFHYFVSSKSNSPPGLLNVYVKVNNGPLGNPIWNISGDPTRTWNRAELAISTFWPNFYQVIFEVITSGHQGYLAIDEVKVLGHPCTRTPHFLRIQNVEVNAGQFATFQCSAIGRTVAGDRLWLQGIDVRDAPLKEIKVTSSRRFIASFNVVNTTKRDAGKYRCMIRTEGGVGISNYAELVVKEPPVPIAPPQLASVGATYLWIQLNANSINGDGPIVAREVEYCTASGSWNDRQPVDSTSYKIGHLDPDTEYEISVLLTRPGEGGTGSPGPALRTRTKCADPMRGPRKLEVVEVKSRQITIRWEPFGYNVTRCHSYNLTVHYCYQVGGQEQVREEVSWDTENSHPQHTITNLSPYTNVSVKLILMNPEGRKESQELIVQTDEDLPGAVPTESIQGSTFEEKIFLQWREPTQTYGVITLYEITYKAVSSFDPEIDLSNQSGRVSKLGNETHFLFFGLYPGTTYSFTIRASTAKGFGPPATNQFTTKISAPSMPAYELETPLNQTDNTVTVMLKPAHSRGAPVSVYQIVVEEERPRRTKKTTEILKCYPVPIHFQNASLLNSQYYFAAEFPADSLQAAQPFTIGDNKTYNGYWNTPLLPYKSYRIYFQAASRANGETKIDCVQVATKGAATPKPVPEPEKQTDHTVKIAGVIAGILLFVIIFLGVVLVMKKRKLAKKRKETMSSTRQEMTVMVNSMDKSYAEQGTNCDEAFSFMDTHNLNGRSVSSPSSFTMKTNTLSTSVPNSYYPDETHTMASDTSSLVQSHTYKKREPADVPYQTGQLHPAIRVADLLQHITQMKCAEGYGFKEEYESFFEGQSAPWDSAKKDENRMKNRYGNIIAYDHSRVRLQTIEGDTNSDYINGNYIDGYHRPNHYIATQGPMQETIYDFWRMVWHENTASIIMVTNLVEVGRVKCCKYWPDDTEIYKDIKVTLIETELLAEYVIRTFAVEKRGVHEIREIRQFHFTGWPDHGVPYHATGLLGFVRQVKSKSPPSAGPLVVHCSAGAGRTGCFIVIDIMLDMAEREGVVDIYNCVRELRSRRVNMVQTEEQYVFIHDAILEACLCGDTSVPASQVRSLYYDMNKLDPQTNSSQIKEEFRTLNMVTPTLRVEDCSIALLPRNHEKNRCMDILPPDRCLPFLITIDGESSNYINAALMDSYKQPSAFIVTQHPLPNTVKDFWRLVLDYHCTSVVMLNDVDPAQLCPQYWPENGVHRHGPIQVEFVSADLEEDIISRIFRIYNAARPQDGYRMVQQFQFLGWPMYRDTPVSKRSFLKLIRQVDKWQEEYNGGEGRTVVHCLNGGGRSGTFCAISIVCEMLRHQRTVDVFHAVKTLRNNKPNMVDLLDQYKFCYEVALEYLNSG
human Vascular Endothelial Growth Factor Receptor 3 (VEGFR3), FLT4 (gene 2324), sequence (P35916 whole entry, looked up): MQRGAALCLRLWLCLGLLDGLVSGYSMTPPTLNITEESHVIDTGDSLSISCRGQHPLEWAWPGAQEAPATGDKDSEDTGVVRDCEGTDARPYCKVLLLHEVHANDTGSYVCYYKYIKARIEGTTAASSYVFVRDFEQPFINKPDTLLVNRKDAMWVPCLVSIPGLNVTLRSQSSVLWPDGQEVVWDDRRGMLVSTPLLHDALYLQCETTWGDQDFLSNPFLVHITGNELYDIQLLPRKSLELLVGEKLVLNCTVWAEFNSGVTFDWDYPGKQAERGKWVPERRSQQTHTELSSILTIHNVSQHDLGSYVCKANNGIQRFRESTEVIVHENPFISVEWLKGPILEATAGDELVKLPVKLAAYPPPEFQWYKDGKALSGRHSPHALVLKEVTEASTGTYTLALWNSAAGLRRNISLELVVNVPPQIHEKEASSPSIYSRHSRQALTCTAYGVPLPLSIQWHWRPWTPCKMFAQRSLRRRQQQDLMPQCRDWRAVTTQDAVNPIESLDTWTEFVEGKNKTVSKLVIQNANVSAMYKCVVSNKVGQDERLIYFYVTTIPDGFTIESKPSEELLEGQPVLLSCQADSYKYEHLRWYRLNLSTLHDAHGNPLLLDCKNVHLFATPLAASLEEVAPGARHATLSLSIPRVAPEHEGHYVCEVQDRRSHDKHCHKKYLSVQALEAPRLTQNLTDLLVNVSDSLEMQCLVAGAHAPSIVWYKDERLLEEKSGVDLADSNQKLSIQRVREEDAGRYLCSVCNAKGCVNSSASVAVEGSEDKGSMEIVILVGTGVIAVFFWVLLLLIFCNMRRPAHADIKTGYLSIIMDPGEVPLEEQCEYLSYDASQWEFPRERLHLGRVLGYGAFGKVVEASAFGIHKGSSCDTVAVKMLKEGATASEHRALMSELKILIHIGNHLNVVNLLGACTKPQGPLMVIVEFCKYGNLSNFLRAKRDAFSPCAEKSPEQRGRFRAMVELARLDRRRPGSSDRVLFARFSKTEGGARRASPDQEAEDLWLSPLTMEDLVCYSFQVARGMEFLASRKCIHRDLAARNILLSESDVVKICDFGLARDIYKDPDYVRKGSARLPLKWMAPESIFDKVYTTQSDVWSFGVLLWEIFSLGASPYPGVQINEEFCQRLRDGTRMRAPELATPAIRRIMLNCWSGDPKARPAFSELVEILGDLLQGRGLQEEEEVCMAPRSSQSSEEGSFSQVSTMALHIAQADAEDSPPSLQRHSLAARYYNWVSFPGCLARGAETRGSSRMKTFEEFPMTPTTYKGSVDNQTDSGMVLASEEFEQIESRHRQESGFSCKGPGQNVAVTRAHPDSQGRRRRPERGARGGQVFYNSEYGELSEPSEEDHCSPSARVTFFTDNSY
human AKT serine/threonine Kinase 1 (AKT1), AKT1 (gene 207), sequence (P31749 whole entry, looked up): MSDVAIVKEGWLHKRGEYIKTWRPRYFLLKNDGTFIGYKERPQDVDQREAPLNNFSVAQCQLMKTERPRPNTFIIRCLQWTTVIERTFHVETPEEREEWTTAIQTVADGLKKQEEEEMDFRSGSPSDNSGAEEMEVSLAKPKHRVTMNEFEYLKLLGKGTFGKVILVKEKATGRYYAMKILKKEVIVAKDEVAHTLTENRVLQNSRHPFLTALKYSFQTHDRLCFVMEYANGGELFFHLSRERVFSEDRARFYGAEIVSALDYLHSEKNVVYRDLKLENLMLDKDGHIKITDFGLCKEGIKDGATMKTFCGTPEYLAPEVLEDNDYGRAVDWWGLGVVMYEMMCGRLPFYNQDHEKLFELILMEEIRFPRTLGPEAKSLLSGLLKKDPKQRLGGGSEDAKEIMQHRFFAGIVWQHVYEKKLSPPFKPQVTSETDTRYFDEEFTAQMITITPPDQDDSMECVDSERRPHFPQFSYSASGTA
Tyrosine-protein phosphatase non-receptor type 11 (Homo sapiens), sequence (Q06124 whole entry, looked up): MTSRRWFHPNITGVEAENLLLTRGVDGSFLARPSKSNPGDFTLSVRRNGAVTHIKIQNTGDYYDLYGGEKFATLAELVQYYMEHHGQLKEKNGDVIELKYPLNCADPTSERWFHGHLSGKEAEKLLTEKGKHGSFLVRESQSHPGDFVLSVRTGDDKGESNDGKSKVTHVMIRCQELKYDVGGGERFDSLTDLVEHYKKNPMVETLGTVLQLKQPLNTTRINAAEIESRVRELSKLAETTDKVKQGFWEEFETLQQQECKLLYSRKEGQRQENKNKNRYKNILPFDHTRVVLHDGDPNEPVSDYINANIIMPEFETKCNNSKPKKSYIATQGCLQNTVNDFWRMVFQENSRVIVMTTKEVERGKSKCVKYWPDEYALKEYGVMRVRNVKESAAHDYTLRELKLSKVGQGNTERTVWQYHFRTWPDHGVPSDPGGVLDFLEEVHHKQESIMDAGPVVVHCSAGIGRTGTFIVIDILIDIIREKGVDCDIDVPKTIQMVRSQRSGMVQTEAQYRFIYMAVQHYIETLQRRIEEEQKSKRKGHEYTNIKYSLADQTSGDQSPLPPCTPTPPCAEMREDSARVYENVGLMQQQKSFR
human FYN Proto-Oncogene, Src family Tyrosine Kinase (Fyn), FYN (gene 2534), sequence (P06241 whole entry, looked up): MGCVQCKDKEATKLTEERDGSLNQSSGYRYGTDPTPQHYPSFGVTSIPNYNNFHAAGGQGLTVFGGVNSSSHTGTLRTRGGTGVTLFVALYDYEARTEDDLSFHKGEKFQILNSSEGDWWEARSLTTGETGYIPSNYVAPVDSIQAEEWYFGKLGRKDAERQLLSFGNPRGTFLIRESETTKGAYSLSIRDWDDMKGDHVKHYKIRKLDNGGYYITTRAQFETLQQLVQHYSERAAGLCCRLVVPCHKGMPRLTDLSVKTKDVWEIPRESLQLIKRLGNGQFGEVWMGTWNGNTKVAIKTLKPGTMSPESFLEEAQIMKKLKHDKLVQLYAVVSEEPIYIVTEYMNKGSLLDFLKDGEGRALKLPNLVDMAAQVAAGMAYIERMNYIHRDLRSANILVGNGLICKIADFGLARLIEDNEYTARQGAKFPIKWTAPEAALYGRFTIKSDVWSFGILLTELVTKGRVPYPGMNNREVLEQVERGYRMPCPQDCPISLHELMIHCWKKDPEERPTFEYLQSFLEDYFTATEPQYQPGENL
human Protein Tyrosine Phosphatase Non-receptor Type 2 (PTPN2), PTPN2 (gene 5771), sequence (P17706 whole entry, looked up): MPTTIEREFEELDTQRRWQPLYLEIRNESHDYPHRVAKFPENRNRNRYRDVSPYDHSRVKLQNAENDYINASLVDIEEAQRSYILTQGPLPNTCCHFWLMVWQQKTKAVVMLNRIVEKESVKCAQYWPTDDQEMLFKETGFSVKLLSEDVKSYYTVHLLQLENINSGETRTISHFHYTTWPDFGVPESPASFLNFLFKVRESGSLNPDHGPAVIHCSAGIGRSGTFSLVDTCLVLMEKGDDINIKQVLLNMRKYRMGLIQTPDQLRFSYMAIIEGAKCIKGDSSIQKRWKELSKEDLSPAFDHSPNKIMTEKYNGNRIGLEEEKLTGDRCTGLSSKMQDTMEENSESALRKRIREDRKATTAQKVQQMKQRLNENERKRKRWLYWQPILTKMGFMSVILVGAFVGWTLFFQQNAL

CC(C)[C@@H](C(=O)O[C@@H](C#N)c1cccc(Oc2ccccc2)c1)c1ccc(Cl)cc1
inactive: [1]

O=[N+]([O-])c1ccc(Cl)cc1
not listed: [1]
inactive: all other assays above
